Luciferase inh – firefly luciferase inhibition | P08659 | hit rate 2.2% among 72,000 | Potency, µM (titrated, usually from 57.1 µM), for inactives: at the top dose activity change, negative = inhibition, actives largely listed as inhibitors | purified firefly luciferase, luminescence, 8 min; further: on the % scale 0 is the no-effect control and ±100 the full control effect; nearly all actives have a fitted effect of over 40% in size
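Firefly luciferase (PKLight detection mix) with 10 uM ATP in pH 7.2 imidazole buffer (KCl, MgCl2, Tween 20, BSA). Compounds tested across a concentration series (qHTS). Luminescence read after 8 min at ambient temperature.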
PK Bst – alters activity of Bacillus stearothermophilus pyruvate kinase. purified pyruvate kinase, luminescence ATP production; ribose 5-phosphate activator present at AC10. Potency, µM. hit rate 1.2% among 51,000. AID 361; in the data active means potency below about 11 µM; inconclusive means mostly about 12 µM to 25 µM;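 the screen sought inhibitors and activators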;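 further: scaled between full activation by ribose 5 phosphate and full inhibition by luteolin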
TSHR ag – agonists of human thyroid stimulating hormone receptor | P16473 | HEK293-CNG-TSHR cells (CNG channel as cAMP sensor), membrane potential dye, cAMP | Potency, µM (series often up to 57.1 µM), for the others: top-dose activation, most hits filed as activators | hit rate 0.48% among 73,000 | AID 926; active means well fitted activation curve with a large enough effect in the main read-out, with a control signal flat, not every such curve was filed as active; inconclusive means small, poorly fitted or top-dose-only effect, or a change in a side signal; inactive means no such curve, though single readings can be large or run the other way; % of control where 0% means no effect;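 further: the control signal comes from parental cells without the receptor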
Target sequence (P16473 whole entry, looked up): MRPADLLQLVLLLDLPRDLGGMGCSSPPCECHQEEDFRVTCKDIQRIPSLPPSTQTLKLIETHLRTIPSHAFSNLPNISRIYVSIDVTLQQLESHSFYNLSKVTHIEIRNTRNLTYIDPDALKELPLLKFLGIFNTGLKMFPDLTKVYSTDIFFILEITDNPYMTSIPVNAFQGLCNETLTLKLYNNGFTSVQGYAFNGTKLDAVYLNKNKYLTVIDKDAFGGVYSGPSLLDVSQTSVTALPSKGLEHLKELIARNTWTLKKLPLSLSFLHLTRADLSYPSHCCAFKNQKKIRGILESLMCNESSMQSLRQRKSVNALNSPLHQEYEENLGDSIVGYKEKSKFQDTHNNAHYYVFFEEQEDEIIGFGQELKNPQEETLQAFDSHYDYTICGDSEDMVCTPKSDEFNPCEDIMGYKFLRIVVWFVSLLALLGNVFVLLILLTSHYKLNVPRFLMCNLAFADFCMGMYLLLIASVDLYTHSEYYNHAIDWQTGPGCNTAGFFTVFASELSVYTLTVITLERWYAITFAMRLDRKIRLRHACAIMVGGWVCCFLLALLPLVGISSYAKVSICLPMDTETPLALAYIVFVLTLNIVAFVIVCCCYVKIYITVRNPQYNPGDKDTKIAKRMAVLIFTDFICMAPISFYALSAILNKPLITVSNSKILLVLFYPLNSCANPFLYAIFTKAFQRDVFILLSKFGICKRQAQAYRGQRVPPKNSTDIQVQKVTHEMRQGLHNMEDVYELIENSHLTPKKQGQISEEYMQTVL
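HEK 293 cells stably expressing TSHR and a modified CNG channel, with CNG-only parental cells as counterscreen, were preloaded 60 min at room temperature with membrane potential dye containing 100 uM RO 20-1724. Compound exposure was 30 min, and depolarization was read as fluorescence at 590 nm.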
GBA mod – human lysosomal glucosylceramidase modulation | P04062 | hit rate 1.1% among 48,000 | purified enzyme, resorufin glucoside fluorescence (screen aimed at inhibitors), 20 min | Potency, µM; in the data active means potency below about 15 µM; inconclusive means mostly about 16 µM to 33 µM;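 further: the screen sought inhibitors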
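Normal human glucocerebrosidase (0.2 nM final) was assayed with resorufin β-D-glucopyranoside (30 uM final) in 50mM citric acid/KH2PO4, 10mM sodium taurocholate, 0.01% tween-20, pH 5.9. Compounds were titrated; fluorescence (Ex 548, Em 600) read after 20 min at RT.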
HEK293 cAMP ctrl – counter-screen for TSHR agonists: cAMP increase in parental HEK293. parental HEK293 CNG cAMP sensor, membrane potential fluorescence. Potency, µM (top dose mostly 57.1 µM), for inactives: at the highest dose activation, most hits filed as activators. hit rate 2.5% among 73,000. AID 938; further: % of control where 0% means no effect; nearly all actives have a fitted effect of over 55% in size
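Parental HEK 293 cells stably expressing a cAMP-gated CNG channel were loaded with membrane potential dye containing 100 uM RO 20-1724 for 60 min. Compound added for 30 min; depolarization read as fluorescence intensity at 590 nm.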
Active calls of the source: *; [ ] = dose if it differs, or a comment. Only some compounds are listed: those with a hit (about 5.8% of all), similar ones and a draw of the others. Unless noted, the call rests on the fitted dose curve; in most records, active means well fitted curve in the direction sought with a large enough effect; inconclusive means small, poorly fitted or top-dose-only effect, or another doubt; inactive means no such curve, though single readings can be large; an effect the other way counts as inactive or inconclusive. Potency means the concentration at half of the fitted maximal effect.

Results for Clc1ccccc1CNCC1CCC(CNCc2ccccc2Cl)CC1 (stereo not given) ?
Luciferase inh: -19%; TSHR ag: -3%; HEK293 cAMP ctrl: 2%

How did O=C(NCc1nc2ccccc2[nH]1)c1ccco1 do in these assays?
Luciferase inh: 0%; PK Bst: >57; TSHR ag: -7%; GBA mod: >77; HEK293 cAMP ctrl: 5%

What do the screens show for `CCOC(=O)c1ccc2nc(NC(=O)c3cccs3)sc2c1`?
Luciferase inh: 7.9µM*; PK Bst: inactive; TSHR ag: 9%; GBA mod: >77; HEK293 cAMP ctrl: 10%

What do the screens show for `Cc1ccccc1OC1C=CC(c2ccccc2)OC1CO` (stereo not given)?
TSHR ag: -2%[11.4 µM]; HEK293 cAMP ctrl: -1%[11.4 µM]

What do the screens show for `COc1ccc2c(C)cc(SCC#N)nc2c1`?
Luciferase inh: -2%; PK Bst: inactive; TSHR ag: inconclusive; GBA mod: >77; HEK293 cAMP ctrl: 32µM*

How did Cc1cc(C(=O)Nc2cccc(C(=O)O)c2)oc1C do in these assays?
Luciferase inh: 16µM*; PK Bst: inactive; TSHR ag: 3%; GBA mod: >77; HEK293 cAMP ctrl: 3%

How did CCN(c1ccccc1)c1cc(NC)[n+](C)c(C)n1 do in these assays?
Luciferase inh: 0%; TSHR ag: inconclusive; HEK293 cAMP ctrl: 32µM*

Results for COC(=O)[C@@]1(C)C=C[C@@H](Cc2ccccc2)N1C ?
TSHR ag: inconclusive; HEK293 cAMP ctrl: 20µM*

What do the screens show for `COC(=O)N1CCC2(CCCN(Cc3nccs3)C2)CC1`?
Luciferase inh: 1%[11.4 µM]; TSHR ag: inconclusive; HEK293 cAMP ctrl: inconclusive

Results for O=C(NCC1CCCO1)c1cc(-c2ccccc2)on1 (stereo not given) ?
Luciferase inh: 0%; PK Bst: >57; TSHR ag: 7%; GBA mod: >77; HEK293 cAMP ctrl: 2%

How did COc1ccc(-c2nc3cnc(Nc4cccc(OC)c4)nc3n(Cc3cccs3)c2=O)cc1 do in these assays?
Luciferase inh: 1%[11.4 µM]; TSHR ag: 2%; HEK293 cAMP ctrl: 12%

Results for COc1cc(C(=O)Nc2ccc3c(c2)OCCO3)ccc1OC(C)C ?
Luciferase inh: 13µM*; PK Bst: inactive; TSHR ag: 2%; GBA mod: >77; HEK293 cAMP ctrl: -1%

Results for CCN1C(=O)[C@H]2[C@H]3[C@H](O)[C@H](O)C/C(=N/OC[C@@H](O)COCc4ccco4)[C@@H]3CC[C@@H]2C1=O ?
Luciferase inh: 0%[11.4 µM]; TSHR ag: 1%[11.4 µM]; HEK293 cAMP ctrl: -2%[11.4 µM]

What do the screens show for `O=C1[C@H]2[C@H]3[C@H](O)[C@H](O)C/C(=N/OC[C@@H](O)COCc4ccco4)[C@H]3CC[C@@H]2C(=O)N1c1cccc(Oc2ccccc2)c1`?
Luciferase inh: -1%[11.4 µM]; TSHR ag: -3%[11.4 µM]; HEK293 cAMP ctrl: 1%[11.4 µM]

How did COc1cccc(-c2nc(N(C)Cc3ccco3)c3ccccc3n2)c1 do in these assays?
Luciferase inh: -2%[2.29 µM]; TSHR ag: inconclusive; HEK293 cAMP ctrl: inconclusive

Results for O=C(Cc1ccc(F)cc1)OCC(=O)c1cc2ccccc2o1 ?
Luciferase inh: -44%; PK Bst: >57; TSHR ag: -4%; GBA mod: >77; HEK293 cAMP ctrl: 12%

Results for CC1CCCC(NC(=O)C2CCN(S(=O)(=O)N3CCC4(CC3)OCCO4)CC2)C1C (stereo not given) ?
Luciferase inh: 0%; PK Bst: >57; TSHR ag: 1%; GBA mod: 14*; HEK293 cAMP ctrl: 6%

How did Cc1nc(Nc2nc3ccccc3o2)nc2c1CCC2 do in these assays?
Luciferase inh: 7.9µM*; TSHR ag: 4%; HEK293 cAMP ctrl: 0%

What do the screens show for `COc1ccc(-c2cc(C(=O)N/N=C\c3cc(OC)c(OC)c(OC)c3)[nH]n2)cc1`?
TSHR ag: 0%; HEK293 cAMP ctrl: -13%

What do the screens show for `CCN1CCN(C(=O)c2cc3c(=O)n4ccccc4nc3n2Cc2ccccc2)CC1`?
Luciferase inh: 7.9µM*; PK Bst: inconclusive; TSHR ag: 5%; GBA mod: >77; HEK293 cAMP ctrl: 0%

How did O=C(CSc1nc2ccccc2s1)c1sc2sc3ccccc3[n+]2c1O do in these assays?
Luciferase inh: 1%[11.4 µM]; TSHR ag: 2%[11.4 µM]; HEK293 cAMP ctrl: 3%[11.4 µM]

Results for COc1ccc(C(=O)NCCn2ccc3ccccc32)cc1OC ?
Luciferase inh: 10µM*; TSHR ag: inconclusive; HEK293 cAMP ctrl: inconclusive

What do the screens show for `COc1cc(-c2nn3c(-c4cccnc4)nnc3s2)cc(OC)c1OC`?
Luciferase inh: 2%[25.5 µM]; PK Bst: >26

Results for Cc1ccc(Nc2nc(C3CC3)cs2)cc1 ?
Luciferase inh: 7.9µM*; TSHR ag: 0%; HEK293 cAMP ctrl: 4%

What do the screens show for `COc1ccc(C2C3=C(N=C4SCC(=O)N42)c2ccccc2CC3)cc1` (stereo not given)?
Luciferase inh: 25µM*; TSHR ag: inconclusive; GBA mod: inactive; HEK293 cAMP ctrl: inconclusive

Results for Cc1cc(N2CCN(C(c3ccccc3)c3ccc(Cl)cc3)CC2)n2ncnc2n1 (stereo not given) ?
Luciferase inh: 1%; TSHR ag: 25µM*; HEK293 cAMP ctrl: 17%

Results for C=C[C@@H]1CN2CC[C@@H]1C[C@H]2[C@H](O)c1ccnc2ccc(OC)cc12 ?
Luciferase inh: 0%[11.4 µM]

What do the screens show for `CN(Cc1ccccc1)c1ncnc2c1cnn2-c1ccccc1`?
Luciferase inh: 13µM*; PK Bst: inconclusive; GBA mod: >77; HEK293 cAMP ctrl: 23%

What do the screens show for `CCOC(=O)c1sc(NC(=O)c2ccc(Cl)s2)cc1C`?
Luciferase inh: inconclusive; TSHR ag: -9%; HEK293 cAMP ctrl: 4%

What do the screens show for `c1ccc(N2CCN(c3nc4cc5c(cc4s3)OCO5)CC2)cc1`?
Luciferase inh: inconclusive; TSHR ag: 1%; GBA mod: >77; HEK293 cAMP ctrl: -6%

How did COc1ccc(O[C@H]2C=C[C@@H](c3ccccc3)O[C@H]2CO/N=C\C[C@@H]2C=C[C@H](OC(C)=O)[C@H](COC(C)=O)O2)cc1 do in these assays?
Luciferase inh: 2%[11.4 µM]; TSHR ag: 23%[11.4 µM]; HEK293 cAMP ctrl: 2%[11.4 µM]

How did FC(F)(F)c1cc(-c2ccco2)nc(-n2nnc3ccccc32)n1 do in these assays?
Luciferase inh: 0%; PK Bst: >57; TSHR ag: inconclusive; GBA mod: >77; HEK293 cAMP ctrl: 25µM*

What do the screens show for `CC#CC(C)C(OCOC)C(CC(C)Cc1cc(Br)cc(OCc2ccccc2)c1OC)OC` (stereo not given)?
TSHR ag: 8%[11.4 µM]; HEK293 cAMP ctrl: 18%[11.4 µM]

Results for Cc1ccc(Nc2nc(N)nc(CN3CCN(c4ccccc4)CC3)n2)cc1Cl ?
Luciferase inh: -1%; PK Bst: >57; TSHR ag: 3%; GBA mod: 4.2*; HEK293 cAMP ctrl: 4%

How did CCn1ncc(Br)c1C(=O)Nc1cc(C(=O)OC)ccc1C(=O)OC do in these assays?
Luciferase inh: 2%; PK Bst: >57; TSHR ag: inconclusive; GBA mod: >77; HEK293 cAMP ctrl: 13µM*

Results for CC(C)(C)n1nnnc1C(c1cccs1)N(Cc1ccccc1)Cc1ccco1 (stereo not given) ?
Luciferase inh: -4%; PK Bst: >57; TSHR ag: inconclusive; GBA mod: inactive; HEK293 cAMP ctrl: 16µM*

From PubChem
